Laboratory results: ChEMBL document CHEMBL3988442, “University of Dundee, Small-Polar-MMV Screening Library” (2021)
For some of these results: Entries with a potency or affinity are not part of this list.

Key:
Parameters in all cases: scale not given: direction of the effect not stated beside the values
[1] = molecular target: Protein translocase subunit SecA (Escherichia coli (strain K12)) (UniProt P10408); assay: Assay to Identify E. coli SecA ATPase Inhibitors; type: functional; settings: 30 µM
[2] = molecular target: T1, Ubiquitin-activating enzyme e1, putative (Leishmania donovani (strain BPK282A1)) (UniProt E9BSI1); assay: Leishmania donovani Ubiquitin Activating Enzyme (LdE1); type: functional; settings: 30 µM
T1 sequence (whole entry): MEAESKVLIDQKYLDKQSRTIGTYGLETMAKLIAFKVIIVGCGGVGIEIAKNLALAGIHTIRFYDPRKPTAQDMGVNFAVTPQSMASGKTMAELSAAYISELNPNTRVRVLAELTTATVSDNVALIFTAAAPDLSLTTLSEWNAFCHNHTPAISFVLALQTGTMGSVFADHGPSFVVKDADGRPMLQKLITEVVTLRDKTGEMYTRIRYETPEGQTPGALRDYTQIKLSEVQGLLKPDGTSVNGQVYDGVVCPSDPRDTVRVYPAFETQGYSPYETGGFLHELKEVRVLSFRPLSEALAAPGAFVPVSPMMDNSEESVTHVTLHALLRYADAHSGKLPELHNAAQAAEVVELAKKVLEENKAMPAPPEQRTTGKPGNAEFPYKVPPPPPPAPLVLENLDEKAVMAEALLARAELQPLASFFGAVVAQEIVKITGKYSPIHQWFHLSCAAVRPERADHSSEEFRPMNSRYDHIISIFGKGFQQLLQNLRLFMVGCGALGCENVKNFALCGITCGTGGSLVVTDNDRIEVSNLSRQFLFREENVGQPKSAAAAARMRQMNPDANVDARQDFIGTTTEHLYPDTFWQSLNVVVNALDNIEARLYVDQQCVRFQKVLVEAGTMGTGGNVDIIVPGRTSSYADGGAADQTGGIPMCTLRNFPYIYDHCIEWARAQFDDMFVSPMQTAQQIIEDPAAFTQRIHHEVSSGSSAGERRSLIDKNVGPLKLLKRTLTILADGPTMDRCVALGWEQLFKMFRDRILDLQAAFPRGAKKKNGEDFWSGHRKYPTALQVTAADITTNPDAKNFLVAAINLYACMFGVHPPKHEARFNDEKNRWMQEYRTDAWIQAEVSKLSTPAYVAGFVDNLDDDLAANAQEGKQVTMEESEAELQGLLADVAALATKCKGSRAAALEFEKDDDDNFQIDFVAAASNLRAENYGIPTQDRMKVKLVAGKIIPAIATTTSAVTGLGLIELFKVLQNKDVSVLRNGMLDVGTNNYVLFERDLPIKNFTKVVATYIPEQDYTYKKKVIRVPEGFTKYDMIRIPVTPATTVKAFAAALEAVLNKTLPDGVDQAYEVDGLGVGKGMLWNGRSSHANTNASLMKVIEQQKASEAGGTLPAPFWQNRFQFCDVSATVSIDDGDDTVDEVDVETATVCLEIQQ

[3] = molecular target: AMP-activated protein kinase, AMPK (Homo sapiens) (UniProt P54646+O43741+P54619+Q9UGJ0+Q9Y478+Q13131+Q9UGI9); assay: AMP-dependent Kinase enzyme assay. An in vitro enzyme assay that detects ADP turnover that is directly proportional to AMPK activity. This uses naive AMPK that is activated during the assay with MK-8722; type: functional; settings: 30 µM
[4] = molecular target: Sialic acid-binding Ig-like lectin 9 (Homo sapiens) (UniProt Q9Y336); assay: Hs-Siglec9 ALPHAscreen SOP 20170721; settings: 10 µM
Trypanosoma cruzi = assay: Trypanosoma cruzi phosphomannomutase and mannose-1-phosphate guanylyltransferase assay; type: functional; settings: 10 µM
[5] = molecular target: T2, Arginase-2, mitochondrial (Homo sapiens) (UniProt P78540); assay: in vitro enzyme assay to detect the production of urea directly proportional to the activity of Arginase II; type: functional; settings: 33.3 µM; note: in the data most compounds retested in dose-response had high values
T2 sequence (whole entry): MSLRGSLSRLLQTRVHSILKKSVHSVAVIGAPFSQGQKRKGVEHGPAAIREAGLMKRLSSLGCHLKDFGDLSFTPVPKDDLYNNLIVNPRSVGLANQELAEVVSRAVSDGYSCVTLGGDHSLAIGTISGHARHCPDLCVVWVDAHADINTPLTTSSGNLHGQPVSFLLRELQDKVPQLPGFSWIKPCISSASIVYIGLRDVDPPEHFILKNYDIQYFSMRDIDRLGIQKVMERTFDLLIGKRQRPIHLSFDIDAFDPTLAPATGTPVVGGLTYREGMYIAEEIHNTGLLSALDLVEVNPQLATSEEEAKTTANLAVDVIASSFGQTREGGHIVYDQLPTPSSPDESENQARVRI

[6] = molecular target: T3, Proteasome subunit beta (Trypanosoma cruzi) (UniProt O96673); assay: Trypanosoma cruzi proteasome chymotrypsin-like activity (TcProtChymo) assay.; note: in the data most compounds retested in dose-response had high values; type: functional; settings: 9.37 µM
T3 sequence (whole entry): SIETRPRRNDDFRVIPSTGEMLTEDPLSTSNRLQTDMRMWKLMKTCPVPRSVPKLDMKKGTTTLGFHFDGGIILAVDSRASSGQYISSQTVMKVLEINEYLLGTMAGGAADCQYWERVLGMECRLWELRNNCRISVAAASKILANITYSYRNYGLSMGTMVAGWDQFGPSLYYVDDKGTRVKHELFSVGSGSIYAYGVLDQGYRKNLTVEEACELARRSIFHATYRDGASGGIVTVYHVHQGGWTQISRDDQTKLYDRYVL

Homo sapiens = organism: Homo sapiens; assay: To identify inhibition of the IFN signalling (Jak-Stat) pathway via expression of an eGFP reporter gene under the control of an IFN-stimulated response element (ISRE) containing MxA promoter.; type: functional; settings: 30 µM
[7] = molecular target: T4, Tyrosyl-tRNA synthetase, putative (Trypanosoma cruzi (strain CL Brener)) (UniProt Q4DSP6); assay: Trypanosoma cruzi tyrosyl tRNA synthetase (TcYRS) _High Tyrosine SOP; type: functional; settings: 30 µM; note: in the data most compounds retested in dose-response had high values
T4 sequence (whole entry): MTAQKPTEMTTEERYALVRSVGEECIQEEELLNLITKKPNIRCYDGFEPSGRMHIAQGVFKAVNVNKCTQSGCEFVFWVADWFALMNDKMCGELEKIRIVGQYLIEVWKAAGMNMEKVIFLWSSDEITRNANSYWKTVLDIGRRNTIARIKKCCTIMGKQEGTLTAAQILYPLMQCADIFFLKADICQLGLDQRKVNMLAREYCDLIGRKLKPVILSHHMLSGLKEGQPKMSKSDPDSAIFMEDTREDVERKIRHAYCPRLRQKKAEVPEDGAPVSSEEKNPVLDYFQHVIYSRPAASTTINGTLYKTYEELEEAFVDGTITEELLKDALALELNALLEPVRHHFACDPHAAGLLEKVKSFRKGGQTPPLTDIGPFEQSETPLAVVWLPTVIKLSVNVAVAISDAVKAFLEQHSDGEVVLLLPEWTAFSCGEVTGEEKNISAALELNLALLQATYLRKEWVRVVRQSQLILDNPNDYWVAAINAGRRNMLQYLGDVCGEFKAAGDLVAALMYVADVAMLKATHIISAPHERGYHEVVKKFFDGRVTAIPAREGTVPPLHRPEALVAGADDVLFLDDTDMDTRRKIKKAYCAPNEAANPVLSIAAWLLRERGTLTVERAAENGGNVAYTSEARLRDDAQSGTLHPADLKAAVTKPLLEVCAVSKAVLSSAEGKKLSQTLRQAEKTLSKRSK

[8] = molecular target: T4, Tyrosyl-tRNA synthetase, putative (Trypanosoma cruzi (strain CL Brener)); assay: Trypanosoma cruzi tyrosyl tRNA synthetase (TcYRS) SOP; type: functional; settings: 30 µM
[9] = molecular target: Chromo domain-containing protein 1 (Saccharomyces cerevisiae (strain ATCC 204508 / S288c) (Baker's yeast)) (UniProt P32657); assay: ScCHD-1 Enzyme Inhibition Assay; type: functional; settings: 30 µM; note: in the data most compounds retested in dose-response had high values
Chromo domain-containing protein 1 (Saccharomyces cerevisiae (strain ATCC 204508 / S288c) (Baker's yeast)), sequence (P32657 whole entry, the tested form may be a part): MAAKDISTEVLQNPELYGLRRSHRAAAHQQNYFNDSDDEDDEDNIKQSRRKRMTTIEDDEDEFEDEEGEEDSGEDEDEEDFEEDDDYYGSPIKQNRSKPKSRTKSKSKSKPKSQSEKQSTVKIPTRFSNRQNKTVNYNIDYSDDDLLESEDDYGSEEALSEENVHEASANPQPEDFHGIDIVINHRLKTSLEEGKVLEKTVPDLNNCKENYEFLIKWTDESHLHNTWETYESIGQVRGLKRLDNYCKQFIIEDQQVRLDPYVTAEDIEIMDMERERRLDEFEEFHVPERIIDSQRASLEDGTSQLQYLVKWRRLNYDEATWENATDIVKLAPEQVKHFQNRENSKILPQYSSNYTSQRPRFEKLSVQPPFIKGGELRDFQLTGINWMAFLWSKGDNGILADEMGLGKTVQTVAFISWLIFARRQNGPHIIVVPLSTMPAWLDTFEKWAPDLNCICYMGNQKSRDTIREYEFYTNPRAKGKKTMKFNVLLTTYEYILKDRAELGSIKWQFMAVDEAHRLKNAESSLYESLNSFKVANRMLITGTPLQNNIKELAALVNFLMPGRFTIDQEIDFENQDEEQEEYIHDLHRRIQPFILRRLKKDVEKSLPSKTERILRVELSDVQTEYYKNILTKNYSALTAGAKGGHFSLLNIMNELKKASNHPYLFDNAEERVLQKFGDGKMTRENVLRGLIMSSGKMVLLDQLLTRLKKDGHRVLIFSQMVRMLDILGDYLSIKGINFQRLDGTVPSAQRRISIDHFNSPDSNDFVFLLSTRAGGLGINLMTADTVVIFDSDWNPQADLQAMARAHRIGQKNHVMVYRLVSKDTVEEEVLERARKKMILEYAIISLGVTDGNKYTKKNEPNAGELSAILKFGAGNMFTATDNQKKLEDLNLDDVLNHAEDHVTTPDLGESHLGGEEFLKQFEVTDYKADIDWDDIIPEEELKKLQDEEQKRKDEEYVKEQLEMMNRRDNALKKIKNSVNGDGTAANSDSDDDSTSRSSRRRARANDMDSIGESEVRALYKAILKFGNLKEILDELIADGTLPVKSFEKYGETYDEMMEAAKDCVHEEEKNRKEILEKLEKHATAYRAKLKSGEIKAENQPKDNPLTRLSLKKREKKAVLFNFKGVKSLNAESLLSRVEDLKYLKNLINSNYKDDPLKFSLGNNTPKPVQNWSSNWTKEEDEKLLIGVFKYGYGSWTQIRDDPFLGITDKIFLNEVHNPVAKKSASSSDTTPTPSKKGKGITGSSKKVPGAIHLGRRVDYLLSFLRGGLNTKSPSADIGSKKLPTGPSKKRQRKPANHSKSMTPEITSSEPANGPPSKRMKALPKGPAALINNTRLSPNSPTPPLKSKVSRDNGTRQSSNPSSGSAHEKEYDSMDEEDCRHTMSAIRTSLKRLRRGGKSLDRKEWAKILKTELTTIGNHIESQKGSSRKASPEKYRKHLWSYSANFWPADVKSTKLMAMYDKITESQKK

Sialic acid-binding Ig-like lectin 9 (Homo sapiens), sequence (Q9Y336 whole entry): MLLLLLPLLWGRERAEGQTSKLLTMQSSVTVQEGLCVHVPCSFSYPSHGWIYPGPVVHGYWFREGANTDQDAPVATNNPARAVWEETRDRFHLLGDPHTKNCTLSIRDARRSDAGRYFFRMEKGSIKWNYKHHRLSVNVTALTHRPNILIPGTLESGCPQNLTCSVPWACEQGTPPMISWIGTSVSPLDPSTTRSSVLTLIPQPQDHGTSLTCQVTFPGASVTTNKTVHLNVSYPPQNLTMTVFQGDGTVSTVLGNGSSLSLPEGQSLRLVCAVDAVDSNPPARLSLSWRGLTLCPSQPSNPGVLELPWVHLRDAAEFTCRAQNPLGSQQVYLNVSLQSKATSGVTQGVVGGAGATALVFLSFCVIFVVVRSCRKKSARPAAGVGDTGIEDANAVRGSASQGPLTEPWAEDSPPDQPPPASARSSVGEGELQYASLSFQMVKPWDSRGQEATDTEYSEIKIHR
Protein translocase subunit SecA (Escherichia coli (strain K12)), sequence (P10408 whole entry): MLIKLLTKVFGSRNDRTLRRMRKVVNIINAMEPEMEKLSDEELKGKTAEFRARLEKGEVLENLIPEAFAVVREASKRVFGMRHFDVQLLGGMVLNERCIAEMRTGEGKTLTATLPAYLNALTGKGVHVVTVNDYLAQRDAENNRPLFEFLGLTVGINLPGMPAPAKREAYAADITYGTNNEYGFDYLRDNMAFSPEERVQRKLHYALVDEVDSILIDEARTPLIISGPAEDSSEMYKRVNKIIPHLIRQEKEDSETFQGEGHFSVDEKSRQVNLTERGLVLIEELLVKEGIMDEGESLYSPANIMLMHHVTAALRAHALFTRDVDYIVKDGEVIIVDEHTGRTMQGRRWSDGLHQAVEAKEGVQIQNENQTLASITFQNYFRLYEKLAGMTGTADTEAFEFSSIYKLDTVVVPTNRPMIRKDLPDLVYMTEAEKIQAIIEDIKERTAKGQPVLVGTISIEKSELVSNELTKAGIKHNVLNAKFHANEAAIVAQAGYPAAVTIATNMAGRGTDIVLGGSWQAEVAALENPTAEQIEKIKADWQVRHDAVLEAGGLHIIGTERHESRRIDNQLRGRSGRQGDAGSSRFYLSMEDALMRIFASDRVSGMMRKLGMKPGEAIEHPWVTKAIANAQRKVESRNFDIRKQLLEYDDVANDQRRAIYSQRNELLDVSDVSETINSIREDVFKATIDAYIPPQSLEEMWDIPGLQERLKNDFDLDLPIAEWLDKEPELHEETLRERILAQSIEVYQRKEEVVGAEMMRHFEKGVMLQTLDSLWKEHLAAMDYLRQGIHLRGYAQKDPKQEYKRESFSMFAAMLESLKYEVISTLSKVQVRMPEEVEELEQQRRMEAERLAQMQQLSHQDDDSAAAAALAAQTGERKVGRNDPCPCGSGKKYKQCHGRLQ

Row | Compound | Percent Effect [1] [%] | Percent Effect [2] [%] | Percent Effect [3] [%] | Percent Effect [4] [%] | Percent Effect (Trypanosoma cruzi) [%] | Percent Effect [5] [%] | Percent Effect [6] [%] | Percent Effect (Homo sapiens) [%] | Percent Effect [7] [%] | Percent Effect [8] [%] | Percent Effect [9] [%]
1 | NC(=O)c1cnn2c1NCC(CNCCc1ccco1)C2 (stereo unspecified) | -1.64 | 2.63 | 2.04 | -0.712 | -5.26 | 3.45 | 8.86 | 7.72 | 2.45 | 7.32 | -1.74
2 | Cn1ncc2c(=O)[nH]c(CN3CCCC3c3cccs3)nc21 (stereo unspecified) | -2.36 | 20.2 | -1.76 | -3.9 | -5.38 | 1.14 | 5.32 | 15.9 | 7.39 | 11.4 | -5.13
3 | Cc1ccc(C)c(OC2CCN(C(=O)c3ccc(O)nc3)CC2)c1 | -1.92 | 15.8 | -2.4 | 7.02 | 3.76 | 0.383 | 17.5 | 10.8 | 8.33 | 21.9 | -11.2
4 | O=C(COCC1CC1)N1CCCC(n2cncn2)C1 (stereo unspecified) | 1.39 | 10.8 | -12 | -7.81 | -3.3 | -2.81 | 13 | 12.5 | 1.48 | 16.1 | -2.64
5 | O=C1CCC2(CCN(Cc3cc(F)ccc3Cl)CC2)CN1C1CCCC1 | 0.0694 | 13.3 | -4.38 | 3.44 | 3.99 | 0 | 18.1 | 18.2 | 7.1 | 13.6 | -2.27
6 | COc1cc(NC(=O)c2ccccc2F)c(C(=O)N(C)C)cc1OC | 1.19 | 5.2 | 0.986 | 2.38 | -7.96 | -8.28 | 18.8 | -4.11 | 3.23 | 11.1 | -2.46
7 | Cc1cnn(CC2CN(Cc3cccc(OCC(N)=O)c3)CCO2)c1 (stereo unspecified) | -3.33 | -5.2 | 0.653 | 4.26 | -7.3 | 5.34 | -2.53 | 23.4 | 3.88 | -2.44 | 1.45
8 | Cc1noc(C)c1CNCC1CCCN1c1cccnn1 (stereo unspecified) | -6.8 | -5.2 | 5.72 | -3.1 | -4.02 | -3.16 | -2.83 | 6.36 | 1.91 | -2.35 | -1.61
9 | CC(COc1ccc(F)cc1F)NC(=O)NCCN1CCOCC1 (stereo unspecified) | -3.66 | 10.5 | 7.15 | -1.15 | 4.77 | -5.92 | 16 | -26.7 | 1.06 | 13 | -2.74
10 | COc1c(CNCCNC(=O)c2ccco2)c(C)nn1C | -4.26 | 2.7 | -4.46 | 0.652 | -1.39 | -0.185 | 4.31 | 11.3 | 3.96 | 11 | 0.206
11 | CCN1CCN(C(=O)c2cc(C(=O)OC)nn2-c2ccccc2)CC1 | -1.39 | 18.4 | 3.57 | -5.6 | -5.26 | 11.5 | 15.2 | 20.6 | 7.35 | 7.32 | -8.31
